# Laboratory results as given in publication PMC5540273 (PLoS ONE, 2017).
# Assays:
# Details in all cases: concentration: 1 μM, replicates: in singlicate; n = 1
# ERK5 = system: T1, ERK5
# T1 construct: gene MAPK7
# ERK8 = system: T2, ERK8
# T2 construct: gene MAPK15
# ERN1 = system: ERN1
# FAK = system: T3, FAK
# T3 construct: gene PTK2
# FER = system: FER
# FES = system: FES
# FGFR1 = system: FGFR1
# FGFR2 = system: FGFR2
# FGFR3 = system: FGFR3
# FGFR4 = system: FGFR4
# FGR = system: FGR
# FLT1 = system: FLT1
# FLT3-autoinhibited = system: FLT3-autoinhibited
# FLT3 = system: FLT3
# FLT4 = system: FLT4
# FRK = system: FRK
# FYN = system: FYN
# GAK = system: GAK
# GCN2(Kin.Dom.2,S808G) = system: T4, GCN2(Kin.Dom.2,S808G)
# T4 construct: gene EIF2AK4
# GRK1 = system: GRK1
# 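Also: KINOMEscan kinase panel screen.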
SMILES,%Inh (ERK5) [%],%Inh (ERK8) [%],%Inh (ERN1) [%],%Inh (FAK) [%],%Inh (FER) [%],%Inh (FES) [%],%Inh (FGFR1) [%],%Inh (FGFR2) [%],%Inh (FGFR3) [%],%Inh (FGFR4) [%],%Inh (FGR) [%],%Inh (FLT1) [%],%Inh (FLT3-autoinhibited) [%],%Inh (FLT3) [%],%Inh (FLT4) [%],%Inh (FRK) [%],%Inh (FYN) [%],%Inh (GAK) [%],"%Inh (GCN2(Kin.Dom.2,S808G)) [%]",%Inh (GRK1) [%]
COc1cc(OC)cc(-c2cc3cnc(N)nc3nc2NC(=O)NC(C)(C)C)c1,2,29,0,0,0,0,97.8,96.7,96.3,54,0,38,0,0,73,0,1,0,3,13
Cc1nnc(-c2ccc3ncn(-c4ccc(S(C)=O)cc4)c3c2)o1 (centres unmarked),3,6,18,1,5,20,1,14,9,12,18,8,0,8,0,0,8,2,19,11
COc1cc2ncn(-c3cc(OCc4ccncc4)c(C(N)=O)s3)c2cc1OC [GSK336313],0,0,23,0,24,0,0,0,7,2,28,19,0,0,17,0,35,17,0,0
Cc1cc(Nc2nc(-c3cccc(C)n3)nc3ccccc23)ccn1 [GW872411],3,13,0,0,0,0,12,0,0,0,0,0,0,7,0,0,0,0,0,13
COC(=O)c1c(-c2ccccc2)c2cc(Br)ccc2c(=O)n1Cc1ccc(NC(=O)CCC(=O)O)cc1,13,0,20,0,0,9,0,0,0,0,8,0,0,6,9,8,0,0,0,0
CN1C(=O)C(Nc2ccccc2)=C(c2ccccc2)C1=O [SB-300079],0,2,17,0,0,0,0,0,0,0,0,0,0,0,0,0,0,0,6,26
CCc1nc(-c2cccc(C)c2)c(-c2ccncc2)s1,4,6,0,99.9,13,0,0,0,0,0,19,13,0,0,0,9,0,49,3,25
CC(C)(C)c1ccc(C(=O)Nc2cn3cc(-c4ccccc4)ccc3n2)cc1,0,20,26,0,0,0,0,1,7,0,0,0,0,35,0,10,0,0,8,25
COc1cc(Nc2ccnc3ccc(C(F)(F)F)cc23)cc(OC)c1OC [GW577382],0,0,0,0,21,2,16,25,3,11,30,9,0,0,3,19,30,86,9,17
O=C(Nc1n[nH]c2nc(-c3ccccc3)c(Cl)cc12)C1CC1 [SB-734909],0,0,24,0,0,0,0,4,5,0,13,9,16,2,0,0,0,0,0,37
Cc1nc(N(C)[C@H]2CN(C(=O)CC#N)CC[C@H]2C)c2cc[nH]c2n1,7,1,12,0,0,9,1,6,0,0,6,0,0,5,15,0,2,0,0,0
Cc1ccc(Oc2ccc(Nc3ncnc4cc[nH]c34)cc2C)cn1,5,0,21,8,15,23,10,0,4,11,29,92.5,23,3,0,12,0,10,0,9
COc1cc(Nc2nccc(N3CCC(NC(=O)C(C)c4ccc(Cl)cc4)C3)n2)cc(OC)c1OC (centres unmarked) [GSK1379757],0,0,0,0,2,18,0,45,2,0,26,40,0,25,7,0,0,0,0,0
O=C(Nc1n[nH]c2cc(-c3ccccc3F)ccc12)C1CC1 [SB-733371],16,43,0,0,0,1,1,0,0,0,14,29,0,38,0,0,0,0,0,12
Cc1cccc(-c2nc(Nc3ccc4c(cnn4C)c3)c3ccccc3n2)n1 [GW876731],1,0,29,11,9,4,0,21,4,0,0,0,0,9,0,13,9,19,12,1
C[C@@H]1CC[C@H](C(=O)NC2CCCCC2)CN1c1cc(-c2ccc3c(N)n[nH]c3c2)nc(N)n1 [GSK2291363],0,1,17,0,41,0,4,8,17,12,27,35,9,9,14,19,21,17,0,0

SMILES,%Inh (ERK5) [%],%Inh (ERK8) [%],%Inh (ERN1) [%],%Inh (FAK) [%],%Inh (FER) [%],%Inh (FES) [%],%Inh (FGFR1) [%],%Inh (FGFR2) [%],%Inh (FGFR3) [%],%Inh (FGFR4) [%],%Inh (FGR) [%],%Inh (FLT1) [%],%Inh (FLT3-autoinhibited) [%],%Inh (FLT3) [%],%Inh (FLT4) [%],%Inh (FRK) [%],%Inh (FYN) [%],%Inh (GAK) [%],"%Inh (GCN2(Kin.Dom.2,S808G)) [%]",%Inh (GRK1) [%]
O=c1cc(N2CCOCC2)nc2n(Cc3ccc(F)c(Cl)c3)ccn12 [GSK2297099],2,0,0,0,0,0,0,0,0,0,25,10,2,0,0,0,56,1,2,0
OCCCNc1nccc(-c2c(-c3cccc(C(F)(F)F)c3)nn3cc(C(F)(F)F)ccc23)n1 [GW630813],0,0,0,0,8,0,0,0,0,0,16,24,0,0,12,0,0,8,0,100
Cc1nn2c(=O)cc(N3CCOCC3)nc2n1Cc1cccc(Cl)c1Cl [GSK2342769],0,18,0,0,14,6,1,30,15,5,24,27,9,0,34,0,0,1,3,3
O=C(Nc1n[nH]c2nc(-c3ccccc3)c(Br)cc12)C1CC1 [SB-708998],100,15,0,0,7,0,14,0,13,5,8,25,8,1,26,0,26,11,0,0
CCn1c(-c2nonc2N)nc2ccccc21 [SB-693162/GW549034],0,1,26,8,0,0,0,7,14,0,0,0,52,20,0,0,0,0,24,46
O=C(Nc1ccc2c(c1)OCO2)NC1CCN(c2ccnc(NCc3ccc(F)cc3)n2)CC1 [GSK1379859],0,0,0,0,8,0,4,0,0,0,9,15,0,0,9,0,31,4,1,0
COc1cccc(C2=C(Nc3cccc(C(=O)O)c3)C(=O)NC2=O)c1 [SB-390770],0,36,0,3,40,0,50,71,48,14,14,13,5,0,25,2,29,21,0,14
Nc1n[nH]c2ncc(-c3ccccc3)cc12 [SB-517081],0,0,9,0,0,0,0,0,2,18,28,7,49,72,0,15,26,70,52,0
COc1cccc(-n2cnc3c(N)ncnc32)c1 [SKF-97416],0,8,43,4,0,4,7,0,0,0,0,0,9,28,0,0,0,26,8,24
Nc1nccc2scc(-c3ccc4c(c3)CCN4C(=O)Cc3ccccc3)c12 [GSK2576924],10,0,15,0,16,0,0,0,27,7,22,22,3,0,21,0,33,0,0,4
COc1ccc(CNC(=O)NC2CCN(c3ccnc(Nc4ccc(F)cc4)n3)C2)cc1 (centres unmarked) [GSK1379706],0,0,0,4,25,0,0,15,22,15,19,21,0,16,0,14,20,19,4,5
Cl.c1ccc(Cn2cnc3cc(Nc4ncnc5ccccc45)ccc32)cc1 [GW272142],1,0,1,0,21,0,0,0,14,3,23,16,0,0,3,0,10,0,0,0
CCn1c(-c2ccoc2)nc2cnccc21 [SB-733887],0,0,0,0,20,0,0,0,0,20,10,9,65,0,10,0,47,0,0,0
COc1ccc(-n2cnc3c(N)ncnc32)cc1 [SKF-97236],0,40,0,13,13,0,27,0,0,18,0,24,34,83,22,0,25,27,0,0
Cc1nnc(-c2ccc(C)c(-c3ccc(C(=O)O)cc3)c2)o1 [GW608005],0,20,5,0,0,0,5,0,0,0,12,20,4,0,12,0,10,5,0,0
